Measurements reported in PubChem BioAssay AID2029 (NMMLSC, 2009).
Out of some 320,000 compounds screened, about 210 (0.066%) were called active. Shown is part of a subset that was picked to be rich in actives. Unmarked numbers belong to inactive results.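 How the source made its calls: active means GFP response relative to DMSO above a set limit, near the screen mean plus 3 SD (cut at about 150% in these data); inconclusive means Fewer than 70 cells measured for a yeast strain; inactive means the rest.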

assay: TOR pathway RTG branch CIT2 reporter changes – S. cerevisiae, GFP fusion, multiplex flow cytometry, MLPCN library, primary screen (AID 2029);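 further: ratio of well median GFP fluorescence to mean of DMSO wells on the plate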; conditions: S. cerevisiae CIT2-GFP strain, 3 h, at 10 µM, stronger effect = higher value, 100 means same as DMSO wells

Question: Which GFP response vs DMSO does the source give for CC(C)(C)n1nc(Cc2cccc3ccccc23)c(C#N)c1N here?
Answer: 91.2%

Question: With CCCc1nn(C)c2c(=O)[nH]c(-c3cc(S(N)(=O)=O)ccc3OCC)nc12 as the compound, how does the GFP response vs DMSO read?
Answer: 96%

Question: Which GFP response vs DMSO does the source give for O=C(NN1C(=O)C2CCCCC2C1=O)c1ccco1 (configuration not stated) here?
Answer: 104%

Question: With Cc1ccc(CNC(=O)C(=O)c2cn(CC(=O)N3CCCC3)c3ccccc23)cc1 as the compound, how does the GFP response vs DMSO read?
Answer: 104%

Question: With CCOc1cc(CN2CCCC(CO)(Cc3ccc(F)cc3F)C2)ccc1OC (configuration not stated) as the compound, how does the GFP response vs DMSO read?
Answer: 98%

Question: For CCc1ccc(Oc2coc3cc(O)ccc3c2=O)cc1, which GFP response vs DMSO is on record?
Answer: 94.9%

Question: Which GFP response vs DMSO does the source give for Cc1ccc2c(=O)oc(N(C)C)nc2c1 here?
Answer: 105%

Question: Which GFP response vs DMSO does the source give for CN1CCN(C(=O)C(=O)c2cn(CC(=O)N3CCCC3)c3ccccc23)CC1 here?
Answer: 103%

Question: With CN1CCC(=NNC(=O)CN(c2cccc(Cl)c2)S(C)(=O)=O)CC1 as the compound, how does the GFP response vs DMSO read?
Answer: 95.2%

Question: Which GFP response vs DMSO does the source give for COc1ccc(C2(C)ON(c3ccccc3C(F)(F)F)C2=O)cc1 (configuration not stated) here?
Answer: 97%

Question: For Cc1cccc(Nc2nc3c(S(=O)(=O)c4ccccc4)nnn3c3ccccc23)c1C, which GFP response vs DMSO is on record?
Answer: 632% [may fluoresce green] (active)

Question: With CC(C)NC(=O)C(c1ccc(F)cc1)N(C(=O)CCC(=O)Nc1ccccn1)c1ccccc1F (configuration not stated) as the compound, how does the GFP response vs DMSO read?
Answer: 88.4%

Question: For Cc1ccc(C)c(Cn2nnc3c(=O)[nH]c(C(=O)Nc4ccc(F)cc4)nc32)c1, which GFP response vs DMSO is on record?
Answer: 99.3%

Question: For CCc1cccc2c3c([nH]c12)C(CC)(CC(=O)O)OCC3 (configuration not stated), which GFP response vs DMSO is on record?
Answer: 83.9%

Question: For COc1ccc(/C=N/NC(=O)C(C)N(c2ccc(OC)cc2)S(C)(=O)=O)cc1 (configuration not stated), which GFP response vs DMSO is on record?
Answer: 109%

Question: Which GFP response vs DMSO does the source give for CC[n+]1cc(C)ccc1/C=C/c1ccc(N(C)C)cc1 here?
Answer: 158% (active)

Question: With O=C(NCc1nnc(SCC(=O)N2CCCc3ccccc32)o1)c1ccccc1F as the compound, how does the GFP response vs DMSO read?
Answer: 91.6%

Question: For COc1ccccc1C(=O)OCC(=O)Nc1cccc(S(=O)(=O)NC2=NCCCCC2)c1, which GFP response vs DMSO is on record?
Answer: 118%

Question: For C=CCNc1nc(Nc2ccc(Cl)cc2)nc(OC)n1, which GFP response vs DMSO is on record?
Answer: 87%

Question: Which GFP response vs DMSO does the source give for COc1ccccc1CCCNC(=O)C1CCC(=O)N(CCN2CCOCC2)C1 (configuration not stated) here?
Answer: 94.1%

Question: With Cc1cccc(CN2CCC(n3nccc3NC(=O)c3ccccc3C)CC2)n1 as the compound, how does the GFP response vs DMSO read?
Answer: 107%

Question: With COc1ccccc1N1CCN(CC(=O)Nc2ccnn2C2CCCC2)CC1 as the compound, how does the GFP response vs DMSO read?
Answer: 98.2%

Question: Which GFP response vs DMSO does the source give for CCc1nc2cccnc2n1-c1ccc(C(=O)O)cc1 here?
Answer: 102%

Question: With Cc1cc(C)cc(NC(=O)C2CCCN(S(=O)(=O)c3ccc4[nH]c(=O)ccc4c3)C2)c1 (configuration not stated) as the compound, how does the GFP response vs DMSO read?
Answer: 98.8%

Question: With O=S(=O)(c1ccc(Br)cc1)N1CCC(c2nc3ccccc3[nH]2)CC1 as the compound, how does the GFP response vs DMSO read?
Answer: 111%

Question: For O=C(N/C(=C\c1ccc(O)cc1)C(=O)N1CCCCC1)c1ccccc1, which GFP response vs DMSO is on record?
Answer: 108%

Question: For CC(=O)c1ccc(S(=O)(=O)NCc2nnnn2-c2ccccc2)cc1, which GFP response vs DMSO is on record?
Answer: 108%

Question: Which GFP response vs DMSO does the source give for CC1CCCCC1NC(=O)COc1ccc(C#N)cc1 (configuration not stated) here?
Answer: 100%

Question: For COc1cc(C(=O)N(C)Cc2cccc(OC)c2OC)ccc1OCC(=O)Nc1cccc(C(F)(F)F)c1, which GFP response vs DMSO is on record?
Answer: 101%

Question: Which GFP response vs DMSO does the source give for Cc1ccccc1NC(=O)CSC(=O)c1ccccc1 here?
Answer: 102%

Question: With NC(=S)Nc1c(Cl)cccc1Cl as the compound, how does the GFP response vs DMSO read?
Answer: 104%

Question: For CCC(=C/c1sc2ccc3ccccc3c2[n+]1C)/C=C1\Sc2ccc3ccccc3c2N1C, which GFP response vs DMSO is on record?
Answer: 189% (active)

Question: Which GFP response vs DMSO does the source give for CC(C)C(NC(=O)C1CCC(C(C)(C)C)CC1)C(=O)NCCCN1CCCCC1 (configuration not stated) here?
Answer: 94.8%

Question: With Cc1ccc(S(=O)(=O)c2nnn3c2nc(N2CCN(c4ccccn4)CC2)c2ccccc23)cc1 as the compound, how does the GFP response vs DMSO read?
Answer: 94.5%

Question: With COC(=O)COc1ccc2c(=O)c(Oc3ccccc3Br)coc2c1 as the compound, how does the GFP response vs DMSO read?
Answer: 100%

Question: For COc1ccc(N2CCN(C(=O)[C@@H](NC(=O)c3cc(OC)cc(OC)c3)C(C)C)CC2)cc1, which GFP response vs DMSO is on record?
Answer: 95.1%

Question: For Cc1ccc2nc(-c3ccc(NC(=O)CN(C)S(=O)(=O)c4ccccc4)cc3)sc2c1, which GFP response vs DMSO is on record?
Answer: 111%

Question: Which GFP response vs DMSO does the source give for NC(=O)NC(=O)C(OC(=O)CCNS(=O)(=O)c1ccccc1)c1ccccc1 (configuration not stated) here?
Answer: 115%

Question: For CC(=O)Nc1ccc(S(=O)(=O)Nc2ccc(-c3ccc4nnc(C)n4n3)cc2)cc1, which GFP response vs DMSO is on record?
Answer: 102%

Question: Which GFP response vs DMSO does the source give for CC(C)=CCN1CCN(CCCc2ccccc2)CC1CCO (configuration not stated) here?
Answer: 105%

Question: For Oc1cccc2ccc(/C=C/c3ccc(Br)s3)nc12, which GFP response vs DMSO is on record?
Answer: 98.5%

Question: Which GFP response vs DMSO does the source give for C/C=C/c1ccc(OCC(O)CN2CCCCCCC2)c(OC)c1 (configuration not stated) here?
Answer: 101%

Question: Which GFP response vs DMSO does the source give for CCOc1cccc(-c2nnc(SCC(=O)NC3CC3)n2C)c1 here?
Answer: 98.9%

Question: With CC1(C)C2CC=C(/C=N/NC(=O)C3CC3)C1C2 (configuration not stated) as the compound, how does the GFP response vs DMSO read?
Answer: 91.7%

Question: Which GFP response vs DMSO does the source give for CC(C)(C)OC(=O)NCCCCCNC(=O)c1[nH]cnc1C(=O)Nc1nccs1 here?
Answer: 104%

Question: With CCc1ccc(S(=O)(=O)N/N=C\c2ccc([N+](=O)[O-])o2)cc1 as the compound, how does the GFP response vs DMSO read?
Answer: 91.7%

Question: With CCOC(=O)c1c(CN(C)C)n(-c2ccccc2)c2cc(Br)c(O)cc12 as the compound, how does the GFP response vs DMSO read?
Answer: 101%

Question: Which GFP response vs DMSO does the source give for CCn1c(SCC(=O)Nc2nc(C)cs2)nnc1C(C)NC(=O)c1ccccc1 (configuration not stated) here?
Answer: 101%

Question: For CC(Oc1ccc(Cl)cc1)c1ccnn1S(C)(=O)=O (configuration not stated), which GFP response vs DMSO is on record?
Answer: 88.9%

Question: For COc1ccc(CCNC(=O)C(=O)Nc2ccc3nc4n(c(=O)c3c2)CCCCC4)cc1OC, which GFP response vs DMSO is on record?
Answer: 96.1%

Question: With Cc1cc(C)cc(NS(=O)(=O)c2ccc(Oc3ncc(C(F)(F)F)cc3Cl)cc2)c1 as the compound, how does the GFP response vs DMSO read?
Answer: 99.4%

Question: For COc1ccc(C(=O)COC(=O)c2c(C)noc2C)cc1Cl, which GFP response vs DMSO is on record?
Answer: 98.9%

Question: With O=C(NCc1cc(F)cc(C(F)(F)F)c1)C1CCC(=O)N(C2CCCC2)C1 (configuration not stated) as the compound, how does the GFP response vs DMSO read?
Answer: 98.4%

Question: With CCCCCC1CC(COc2ccccc2)OC1=O (configuration not stated) as the compound, how does the GFP response vs DMSO read?
Answer: 96.7%

Question: For COc1ccc(NC(=O)CN(Cc2ccccc2)S(C)(=O)=O)cc1OC, which GFP response vs DMSO is on record?
Answer: 101%

Question: For Cc1ccc(S(=O)(=O)NCCCn2ccnc2)cc1C(=O)NC(C)C, which GFP response vs DMSO is on record?
Answer: 99.8%

Question: Which GFP response vs DMSO does the source give for Cc1cccc(CSc2ccc(-c3cccs3)nn2)c1 here?
Answer: 87.4%
